Source: the supplement of paper PMC11732987, “Enantioselective OTUD7B fragment discovery through chemoproteomics screening and high-throughput optimisation” (Communications Chemistry, 2025)

Assays:
Experiment in all cases: log2 ratio of Biotin-Ahx-Ub-VS probe labelling (fragment/DMSO); higher = less target engagement (more negative = stronger competition), active = hit call of the paper (q ≤ 0.05, log2 ratio ≤ -1)
Conditions in all cases: compound concentration: 200 uM; treatment time: 3 h
USP34 = USP34 (UniProt Q70CQ2)
In short: (§1)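 Using Biotin-Ahx-Ub-VS at 0.5 µM final for 1 h, DUBs were labelled in HEK293T lysate (495 µg per sample) that had first been treated in triplicate with fragment at 200 µM or vehicle for 3 h. NeutrAvidin enrichment, LysC and trypsin digestion and diaPASEF LC-MS/MS followed. Spectronaut label-free quantities were global-median-normalised. Values are average log2 fragment/vehicle ratios by unpaired t-test, using proteins with ≥2 unique peptides.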

USP36 = target: T1, USP36 (UniProt Q9P275)
T1 sequence (whole entry): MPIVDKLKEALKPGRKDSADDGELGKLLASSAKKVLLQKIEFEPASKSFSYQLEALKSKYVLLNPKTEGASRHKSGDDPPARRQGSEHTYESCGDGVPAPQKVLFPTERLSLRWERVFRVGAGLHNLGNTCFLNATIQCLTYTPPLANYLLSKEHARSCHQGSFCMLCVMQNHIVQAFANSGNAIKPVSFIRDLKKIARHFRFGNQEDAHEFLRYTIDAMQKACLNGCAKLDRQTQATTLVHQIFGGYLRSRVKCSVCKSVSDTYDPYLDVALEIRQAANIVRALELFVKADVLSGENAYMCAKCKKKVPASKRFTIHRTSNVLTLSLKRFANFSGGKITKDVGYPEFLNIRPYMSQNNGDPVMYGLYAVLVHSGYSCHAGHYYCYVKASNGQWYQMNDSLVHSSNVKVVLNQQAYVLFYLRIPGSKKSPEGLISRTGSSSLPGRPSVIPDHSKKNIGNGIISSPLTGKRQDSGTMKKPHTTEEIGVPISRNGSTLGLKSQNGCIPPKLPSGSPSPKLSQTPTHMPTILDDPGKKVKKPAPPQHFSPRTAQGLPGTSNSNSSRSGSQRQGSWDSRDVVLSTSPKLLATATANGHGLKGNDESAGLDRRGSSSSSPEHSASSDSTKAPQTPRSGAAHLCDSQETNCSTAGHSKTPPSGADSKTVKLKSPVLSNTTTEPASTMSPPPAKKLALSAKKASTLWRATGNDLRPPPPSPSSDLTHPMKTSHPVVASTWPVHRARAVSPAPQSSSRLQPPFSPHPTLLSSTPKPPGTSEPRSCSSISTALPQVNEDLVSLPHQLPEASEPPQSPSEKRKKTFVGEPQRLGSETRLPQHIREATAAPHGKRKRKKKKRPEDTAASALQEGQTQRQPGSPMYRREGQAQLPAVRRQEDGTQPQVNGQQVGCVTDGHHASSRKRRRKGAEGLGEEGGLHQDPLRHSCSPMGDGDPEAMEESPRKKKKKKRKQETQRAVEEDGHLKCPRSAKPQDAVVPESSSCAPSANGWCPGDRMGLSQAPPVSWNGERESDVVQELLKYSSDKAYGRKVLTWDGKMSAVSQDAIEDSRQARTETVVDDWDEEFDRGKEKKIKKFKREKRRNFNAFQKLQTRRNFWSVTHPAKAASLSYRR
In short: as §1

USP38 = target: T2, USP38 (UniProt Q8NB14)
T2 sequence (whole entry): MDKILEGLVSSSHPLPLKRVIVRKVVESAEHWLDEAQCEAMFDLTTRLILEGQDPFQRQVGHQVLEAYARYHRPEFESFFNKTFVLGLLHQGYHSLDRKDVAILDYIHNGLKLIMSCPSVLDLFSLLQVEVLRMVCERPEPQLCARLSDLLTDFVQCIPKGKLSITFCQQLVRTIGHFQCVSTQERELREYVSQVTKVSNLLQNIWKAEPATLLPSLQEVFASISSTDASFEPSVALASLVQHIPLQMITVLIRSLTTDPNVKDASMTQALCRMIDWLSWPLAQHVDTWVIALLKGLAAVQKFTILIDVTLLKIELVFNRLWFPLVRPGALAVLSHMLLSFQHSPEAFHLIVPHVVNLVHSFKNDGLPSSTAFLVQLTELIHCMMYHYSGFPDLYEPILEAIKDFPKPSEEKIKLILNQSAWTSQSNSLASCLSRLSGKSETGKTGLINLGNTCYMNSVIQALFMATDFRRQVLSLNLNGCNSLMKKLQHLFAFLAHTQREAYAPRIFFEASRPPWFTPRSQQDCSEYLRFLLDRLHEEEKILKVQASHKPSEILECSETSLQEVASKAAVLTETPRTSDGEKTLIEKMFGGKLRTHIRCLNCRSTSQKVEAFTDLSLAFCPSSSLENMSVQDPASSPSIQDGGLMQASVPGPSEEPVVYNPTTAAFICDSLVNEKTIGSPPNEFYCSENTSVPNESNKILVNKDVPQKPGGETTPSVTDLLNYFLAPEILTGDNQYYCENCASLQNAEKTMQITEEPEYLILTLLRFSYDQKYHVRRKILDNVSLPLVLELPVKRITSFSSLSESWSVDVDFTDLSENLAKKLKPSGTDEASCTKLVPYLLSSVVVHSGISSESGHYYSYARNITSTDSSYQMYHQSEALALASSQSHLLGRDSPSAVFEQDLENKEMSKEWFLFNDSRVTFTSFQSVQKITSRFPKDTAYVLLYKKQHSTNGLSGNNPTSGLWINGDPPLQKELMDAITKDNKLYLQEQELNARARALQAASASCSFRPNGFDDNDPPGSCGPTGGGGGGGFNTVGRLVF
In short: as §1

USP39 = target: T3, USP39 (UniProt Q53GS9)
T3 sequence (whole entry): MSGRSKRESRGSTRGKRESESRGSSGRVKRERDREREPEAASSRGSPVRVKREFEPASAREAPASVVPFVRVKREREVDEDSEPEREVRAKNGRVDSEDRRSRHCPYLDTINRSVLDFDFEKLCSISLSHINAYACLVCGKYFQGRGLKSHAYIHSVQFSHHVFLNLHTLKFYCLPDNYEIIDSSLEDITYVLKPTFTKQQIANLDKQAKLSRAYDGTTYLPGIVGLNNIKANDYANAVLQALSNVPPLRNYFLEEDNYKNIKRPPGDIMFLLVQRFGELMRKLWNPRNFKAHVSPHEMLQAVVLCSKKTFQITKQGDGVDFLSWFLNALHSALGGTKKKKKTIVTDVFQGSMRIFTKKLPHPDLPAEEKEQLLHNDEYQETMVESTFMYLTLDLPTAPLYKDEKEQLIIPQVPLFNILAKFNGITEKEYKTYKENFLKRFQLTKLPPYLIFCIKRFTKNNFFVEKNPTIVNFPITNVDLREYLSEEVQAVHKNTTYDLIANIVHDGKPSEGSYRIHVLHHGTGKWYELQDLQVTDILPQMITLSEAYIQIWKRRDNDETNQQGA
In short: as §1

USP4 = target: T4, USP4 (UniProt Q13107)
T4 sequence (whole entry): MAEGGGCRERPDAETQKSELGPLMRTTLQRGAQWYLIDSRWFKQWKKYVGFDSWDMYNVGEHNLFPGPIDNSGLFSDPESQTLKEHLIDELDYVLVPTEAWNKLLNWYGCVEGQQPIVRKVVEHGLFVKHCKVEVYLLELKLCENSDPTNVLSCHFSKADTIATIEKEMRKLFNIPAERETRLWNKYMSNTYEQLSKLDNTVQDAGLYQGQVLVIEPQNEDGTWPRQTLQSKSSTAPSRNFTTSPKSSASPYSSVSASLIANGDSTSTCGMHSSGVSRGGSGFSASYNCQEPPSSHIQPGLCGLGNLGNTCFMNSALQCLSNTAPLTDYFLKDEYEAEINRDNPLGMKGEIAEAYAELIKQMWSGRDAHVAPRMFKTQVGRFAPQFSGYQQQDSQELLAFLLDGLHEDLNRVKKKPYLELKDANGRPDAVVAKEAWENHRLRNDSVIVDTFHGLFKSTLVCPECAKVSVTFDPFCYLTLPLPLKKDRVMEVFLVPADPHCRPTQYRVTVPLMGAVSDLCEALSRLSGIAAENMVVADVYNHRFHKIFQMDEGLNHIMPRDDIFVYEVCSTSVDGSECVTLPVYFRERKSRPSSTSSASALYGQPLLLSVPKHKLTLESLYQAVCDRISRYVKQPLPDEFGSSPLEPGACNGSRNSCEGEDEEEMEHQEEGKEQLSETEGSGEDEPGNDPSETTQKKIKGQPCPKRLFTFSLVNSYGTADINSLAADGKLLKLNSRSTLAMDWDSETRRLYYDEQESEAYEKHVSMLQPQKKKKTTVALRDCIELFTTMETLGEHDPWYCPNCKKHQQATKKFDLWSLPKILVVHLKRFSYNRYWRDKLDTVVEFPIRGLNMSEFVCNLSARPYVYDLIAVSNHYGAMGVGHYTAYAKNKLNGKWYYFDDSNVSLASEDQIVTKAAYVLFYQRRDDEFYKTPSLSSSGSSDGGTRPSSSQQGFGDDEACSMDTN
In short: as §1

Measured: log2 ratio of Biotin-Ahx-Ub-VS probe labelling

USP34, sequence (Q70CQ2 whole entry, the tested form may be a part): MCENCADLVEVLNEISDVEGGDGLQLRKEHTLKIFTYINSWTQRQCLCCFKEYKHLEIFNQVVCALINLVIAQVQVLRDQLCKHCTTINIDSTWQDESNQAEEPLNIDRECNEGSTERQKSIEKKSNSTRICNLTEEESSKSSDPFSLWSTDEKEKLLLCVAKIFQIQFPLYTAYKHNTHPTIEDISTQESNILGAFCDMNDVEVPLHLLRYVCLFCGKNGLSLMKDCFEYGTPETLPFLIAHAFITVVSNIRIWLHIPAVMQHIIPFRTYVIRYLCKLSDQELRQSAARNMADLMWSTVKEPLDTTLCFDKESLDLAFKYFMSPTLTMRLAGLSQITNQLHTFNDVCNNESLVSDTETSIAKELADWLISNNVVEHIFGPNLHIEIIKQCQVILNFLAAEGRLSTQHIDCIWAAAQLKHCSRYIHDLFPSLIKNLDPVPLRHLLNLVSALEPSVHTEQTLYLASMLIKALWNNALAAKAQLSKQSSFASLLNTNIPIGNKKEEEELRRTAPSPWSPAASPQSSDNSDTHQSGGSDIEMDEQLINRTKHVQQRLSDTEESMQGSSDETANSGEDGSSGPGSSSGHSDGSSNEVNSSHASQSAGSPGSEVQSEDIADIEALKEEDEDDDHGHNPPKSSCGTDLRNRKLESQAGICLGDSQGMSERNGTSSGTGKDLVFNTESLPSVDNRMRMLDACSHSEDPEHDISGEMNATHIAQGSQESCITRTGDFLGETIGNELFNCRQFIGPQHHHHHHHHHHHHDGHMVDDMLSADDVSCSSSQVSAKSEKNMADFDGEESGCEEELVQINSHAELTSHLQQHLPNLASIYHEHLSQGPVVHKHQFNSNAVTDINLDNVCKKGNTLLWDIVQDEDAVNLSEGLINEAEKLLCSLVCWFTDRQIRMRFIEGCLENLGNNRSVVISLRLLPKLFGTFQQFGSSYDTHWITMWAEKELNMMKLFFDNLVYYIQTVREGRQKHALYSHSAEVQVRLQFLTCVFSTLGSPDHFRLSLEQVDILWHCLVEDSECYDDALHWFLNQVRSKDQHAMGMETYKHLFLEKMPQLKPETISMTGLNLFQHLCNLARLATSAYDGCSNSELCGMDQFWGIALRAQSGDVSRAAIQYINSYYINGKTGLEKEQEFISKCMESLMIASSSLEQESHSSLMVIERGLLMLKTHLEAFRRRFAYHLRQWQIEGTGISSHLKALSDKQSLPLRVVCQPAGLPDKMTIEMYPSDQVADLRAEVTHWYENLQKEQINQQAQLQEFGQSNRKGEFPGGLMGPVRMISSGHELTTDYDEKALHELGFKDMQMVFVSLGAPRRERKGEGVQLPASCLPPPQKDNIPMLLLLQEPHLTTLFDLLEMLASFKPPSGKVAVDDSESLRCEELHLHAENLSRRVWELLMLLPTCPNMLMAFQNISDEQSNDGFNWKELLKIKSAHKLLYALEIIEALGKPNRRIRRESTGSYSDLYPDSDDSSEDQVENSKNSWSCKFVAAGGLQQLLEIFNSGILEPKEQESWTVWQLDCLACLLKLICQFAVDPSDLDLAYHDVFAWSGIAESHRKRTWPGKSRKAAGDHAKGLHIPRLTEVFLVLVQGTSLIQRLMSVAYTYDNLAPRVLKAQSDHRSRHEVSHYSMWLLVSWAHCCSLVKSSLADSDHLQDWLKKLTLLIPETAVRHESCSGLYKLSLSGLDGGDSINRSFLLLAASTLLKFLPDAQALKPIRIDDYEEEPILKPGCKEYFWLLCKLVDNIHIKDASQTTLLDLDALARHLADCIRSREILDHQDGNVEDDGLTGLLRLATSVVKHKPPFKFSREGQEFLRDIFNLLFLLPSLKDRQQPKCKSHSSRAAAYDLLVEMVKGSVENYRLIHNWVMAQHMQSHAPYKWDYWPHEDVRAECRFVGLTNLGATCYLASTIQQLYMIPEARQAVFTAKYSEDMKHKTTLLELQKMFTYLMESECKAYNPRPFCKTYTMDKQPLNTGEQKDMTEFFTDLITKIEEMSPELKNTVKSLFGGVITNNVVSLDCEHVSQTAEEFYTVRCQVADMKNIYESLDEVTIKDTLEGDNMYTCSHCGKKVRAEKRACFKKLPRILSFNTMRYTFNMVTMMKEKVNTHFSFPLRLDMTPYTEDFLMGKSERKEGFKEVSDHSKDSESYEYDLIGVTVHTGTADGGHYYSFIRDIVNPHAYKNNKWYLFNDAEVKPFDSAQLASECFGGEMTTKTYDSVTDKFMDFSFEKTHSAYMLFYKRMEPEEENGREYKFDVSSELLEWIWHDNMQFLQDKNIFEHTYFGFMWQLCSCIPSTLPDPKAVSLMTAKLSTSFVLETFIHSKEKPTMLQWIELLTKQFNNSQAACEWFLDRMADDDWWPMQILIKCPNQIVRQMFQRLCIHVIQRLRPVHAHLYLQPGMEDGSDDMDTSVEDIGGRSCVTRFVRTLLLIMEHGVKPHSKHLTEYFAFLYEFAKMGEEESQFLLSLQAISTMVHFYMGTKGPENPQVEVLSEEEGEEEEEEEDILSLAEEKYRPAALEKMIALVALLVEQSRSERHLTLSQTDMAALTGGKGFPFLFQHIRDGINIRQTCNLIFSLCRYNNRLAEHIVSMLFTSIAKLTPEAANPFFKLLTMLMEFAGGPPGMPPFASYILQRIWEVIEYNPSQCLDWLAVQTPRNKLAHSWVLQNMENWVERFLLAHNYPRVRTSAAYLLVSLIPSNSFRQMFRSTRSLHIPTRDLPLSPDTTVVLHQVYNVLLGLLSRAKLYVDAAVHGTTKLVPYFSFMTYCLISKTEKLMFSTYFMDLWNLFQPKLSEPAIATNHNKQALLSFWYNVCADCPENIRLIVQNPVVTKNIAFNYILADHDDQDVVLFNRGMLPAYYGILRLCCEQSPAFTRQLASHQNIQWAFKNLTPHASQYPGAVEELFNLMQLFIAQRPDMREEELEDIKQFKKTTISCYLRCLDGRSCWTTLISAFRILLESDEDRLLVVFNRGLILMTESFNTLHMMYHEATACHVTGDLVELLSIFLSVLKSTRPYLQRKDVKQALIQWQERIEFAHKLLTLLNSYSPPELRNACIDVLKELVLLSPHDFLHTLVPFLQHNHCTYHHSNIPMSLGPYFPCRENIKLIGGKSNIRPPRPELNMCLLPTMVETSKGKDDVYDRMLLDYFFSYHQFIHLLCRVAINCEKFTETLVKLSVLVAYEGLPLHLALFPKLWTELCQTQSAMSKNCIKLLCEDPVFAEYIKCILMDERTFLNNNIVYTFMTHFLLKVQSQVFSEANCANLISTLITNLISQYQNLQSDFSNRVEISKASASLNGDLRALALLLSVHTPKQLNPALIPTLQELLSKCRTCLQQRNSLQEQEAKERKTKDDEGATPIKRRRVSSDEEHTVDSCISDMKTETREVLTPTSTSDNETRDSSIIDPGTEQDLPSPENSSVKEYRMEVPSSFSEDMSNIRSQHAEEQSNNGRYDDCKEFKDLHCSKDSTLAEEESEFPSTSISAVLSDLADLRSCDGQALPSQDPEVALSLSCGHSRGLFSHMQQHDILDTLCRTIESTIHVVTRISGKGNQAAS

O=C(CCl)N[C@H]1CC[C@@H](CO)CC1
inactive: USP34 -0.402 | USP36 -0.283 | USP38 -0.651 | USP39 -0.098 | USP4 -0.775
